Data: PubChem BioAssay AID680 (PCMD, 2007)
Screen size: about 62,000 compounds; about 120 (0.19%) were called active. This is one part of a sample in which actives are shown more often than they occur. No stated cut-off is given here; in the data, active means inhibition above about 20% (passing the limit was not always enough); inactive means the rest.

The compounds below were run against Coagulation factor XI (Homo sapiens) (UniProt P03951) (assay: human factor XIa inhibition by mixtures – biochemical, 10-compound mixtures, primary screen (AID 680;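 further: each value is inhibition by a whole ten-compound pool holding the compound; 0% = enzyme with no mixture and 100% = wells lacking enzyme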)). Conditions: purified FXIa, fluorogenic substrate, pooled mixtures; at 5 µM; stronger effect = higher value.
Sequence of Coagulation factor XI (Homo sapiens) (P03951 19-387 limits assumed): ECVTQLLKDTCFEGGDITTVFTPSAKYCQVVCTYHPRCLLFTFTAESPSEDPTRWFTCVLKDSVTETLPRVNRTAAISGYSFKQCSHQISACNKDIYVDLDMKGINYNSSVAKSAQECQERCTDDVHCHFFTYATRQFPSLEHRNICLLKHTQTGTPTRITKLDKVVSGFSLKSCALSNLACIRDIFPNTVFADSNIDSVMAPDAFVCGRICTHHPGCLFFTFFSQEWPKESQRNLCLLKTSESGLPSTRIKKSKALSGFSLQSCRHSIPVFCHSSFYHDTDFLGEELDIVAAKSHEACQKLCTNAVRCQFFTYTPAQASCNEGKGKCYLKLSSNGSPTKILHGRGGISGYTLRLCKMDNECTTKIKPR
Sequence of Coagulation factor XI (Homo sapiens) (P03951 388-625 limits assumed): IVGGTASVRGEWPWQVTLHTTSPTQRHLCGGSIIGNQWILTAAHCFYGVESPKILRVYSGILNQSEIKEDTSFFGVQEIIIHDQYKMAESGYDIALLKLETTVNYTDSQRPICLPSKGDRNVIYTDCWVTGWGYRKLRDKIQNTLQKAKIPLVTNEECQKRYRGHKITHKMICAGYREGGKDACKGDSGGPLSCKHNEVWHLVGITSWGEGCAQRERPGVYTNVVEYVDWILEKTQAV
With `Cc1cn(COC/C=C/c2ccccc2)c(=O)[nH]c1=O` the inhibition was -1.04% (inactive). With `CCc1ccccc1N(CC(=O)N1CCN(c2ccccc2F)CC1)S(C)(=O)=O` the inhibition was 9.44% (inactive). In the case of `Cc1cc(C)cc(N(CC(=O)NCC2CCCO2)S(=O)(=O)c2c(C)noc2C)c1` (configuration not stated), the inhibition is reported as 12.7% (inactive). For `CCn1cc(C(=O)NCC2CCCO2)c(=O)c2cc(S(=O)(=O)N3CCCCC3)ccc21` (configuration not stated), the inhibition was 2.28% (inactive). In the case of `CCN(c1ccccc1)S(=O)(=O)c1ccc(N)cc1`, the inhibition is reported as 0.065% (inactive). For `CCOC(=O)N1CCC(O)(c2cc(C)c(C)cc2C)CC1`, the inhibition was 9.28% (inactive). For `Cc1ccc(S(=O)(=O)C(C#N)c2nc3ccccc3nc2N2CCCC2)cc1C` (configuration not stated), the inhibition was -0.215% (inactive). With `Cc1cccc(NC(=O)CSC(N)=O)c1C` the inhibition was 4.87% (inactive). In the case of `CN(C(=O)c1ccno1)c1nnc(-c2cccnc2)s1`, the inhibition is reported as 0.72% (inactive). For `Cc1nc2nc[nH]n2c(=O)c1NC(=O)c1cccc(OCC(C)C)c1`, the inhibition was 8.27% (inactive). For `CCC(=NC1CC(C)(C)NC(C)(C)C1)C1=C(O)CC(C)(C)CC1=O`, the inhibition was -8.62% (inactive). With `O=C(Nc1cccc(-c2nnc(-c3ccccc3)o2)c1)C1CCCO1` (configuration not stated) the inhibition was -7.16% (inactive). For `O=C(Cn1cnc2c(cnn2-c2ccc(F)cc2)c1=O)NCCc1ccccc1`, the inhibition was -10.3% (inactive). In the case of `O=C1CSC(c2cccc(F)c2)N1c1ccccc1F` (configuration not stated), the inhibition is reported as 1.83% (inactive). With `O=C(CS(=O)(=O)c1cn(Cc2ccc(Cl)cc2)c2ccccc12)N1CCOCC1` the inhibition was -16.2% (inactive). In the case of `CCn1c(SCCC(C)C)nnc1-c1c[nH]c2ccccc12`, the inhibition is reported as 27.8% (active). With `CN(C)S(=O)(=O)c1ccc(Oc2ccc(S(=O)(=O)N(C)C)cc2)cc1` the inhibition was 7.21% (inactive). With `CS(=O)(=O)N1CCCC(C(=O)N2CCOCC2)C1` (configuration not stated) the inhibition was 6.58% (inactive). For `Cc1ccc(-c2csc3nnc(SCC(=O)NCc4ccco4)n23)cc1`, the inhibition was 25.9% (active). `Cc1cc(C)c(C#N)c(SCc2[nH]nc3c2C(c2ccccc2)C(C#N)=C(N)O3)n1` (configuration not stated) was tested, and the inhibition was 1.67% (inactive). `COc1ccc(C2N=C(N)N=C(N)N2c2ccccc2)cc1OC` (configuration not stated) was tested, and the inhibition was 1.53% (inactive). For `O=C(Nc1ccc(Cl)cn1)c1cnn2cccnc12`, the inhibition was 3.33% (inactive). `COc1ccc(Cc2nnnn2CC(=O)O)cc1` was tested, and the inhibition was 3.18% (inactive). In the case of `CCOC(=O)Cn1c(=O)oc2cc(S(=O)(=O)NCC3CCCO3)ccc21` (configuration not stated), the inhibition is reported as 5.99% (inactive). In the case of `Cc1cc(C(=O)N2CCN(c3ccccn3)CC2)c(C)o1`, the inhibition is reported as 8.12% (inactive). In the case of `CC(C)(C)n1c(=O)[nH]c2c(c1=O)CCC2`, the inhibition is reported as 5.49% (inactive). `CCOc1ccccc1NC(=O)Nc1cc(OC)ccc1OC` was tested, and the inhibition was 1.07% (inactive). With `CCOC(=O)C1CCN(C(=O)Cc2c(C(=O)O)[nH]c3ccccc23)CC1` the inhibition was 6.1% (inactive). In the case of `O=C(c1cccc2ccccc12)N1CCN(c2ccccc2F)CC1`, the inhibition is reported as -1.32% (inactive). For `COc1ccc(CCNC(=O)C2CCCN(Cc3nc(-c4cccc(Cl)c4)oc3C)C2)cc1OC` (configuration not stated), the inhibition was 10.1% (inactive). In the case of `Cc1ccc(S(=O)(=O)N2CCC(C(=O)OCC(=O)N3CC(=O)Nc4ccccc43)CC2)cc1`, the inhibition is reported as -8.9% (inactive). `CC(C)(C)NC(=O)C(c1ccncc1)N(C(=O)CNC(=O)c1ccco1)c1ccc2c(c1)OCO2` (configuration not stated) was tested, and the inhibition was 8.32% (inactive). With `CCCCCCC(=O)N(O)C1CC(=O)N(c2ccccc2)C1=O` (configuration not stated) the inhibition was 1.64% (inactive). `COc1ccc(NC(=O)c2c(SC)nsc2SC)cc1` was tested, and the inhibition was 4.24% (inactive). `Cc1ccccc1-c1nc(CS(=O)(=O)CC(=O)N2CCc3ccccc3C2)c(C)o1` was tested, and the inhibition was 11.3% (inactive). `C[N+](C)(C)CCOP(=O)([O-])OC[C@H](O)CO` was tested, and the inhibition was 4.21% (inactive). For `COc1ccc(CCNS(=O)(=O)c2ccc(C(=O)NCc3ccco3)cc2)cc1OC`, the inhibition was 2.31% (inactive). For `O=C(Nc1ccc(-c2nnc(-c3ccccc3)o2)cc1)C1CCCO1` (configuration not stated), the inhibition was 9.26% (inactive). For `O=C(c1ccccc1)c1ccc(OC(=O)N2CCCC2)cc1`, the inhibition was 5.6% (inactive). For `CCOC(=O)C(CC)Sc1ncnc2c1nnn2-c1ccc(F)cc1` (configuration not stated), the inhibition was 14% (inactive). `Cc1oc(-c2cccc(Cl)c2)[n+]([O-])c1C` was tested, and the inhibition was 1.39% (inactive). For `c1ccc2c(CNn3cnnc3)cccc2c1`, the inhibition was 7.96% (inactive). In the case of `CC(C)CNC(=O)c1cc(-c2ccc(Br)cc2)on1`, the inhibition is reported as 5.53% (inactive). In the case of `Cc1cc(NC(=O)CCC(=O)N(c2ccccc2)C(C(=O)NC2CCCC2)c2ccncc2)no1` (configuration not stated), the inhibition is reported as 10% (inactive). With `COc1cccc(-n2cc3c(c2-c2ccccc2)c(=O)n(C)c(=O)n3C)c1` the inhibition was 3.95% (inactive). `O=C(Nc1nnc(CCc2ccccc2)s1)C1CCCO1` (configuration not stated) was tested, and the inhibition was 21.3% (active). For `CCOC(=O)Nc1ccccc1N1C(=O)c2ccccc2C1=O`, the inhibition was 7.59% (inactive). In the case of `COC(=O)CN(c1cccc(C(C)=O)c1)S(C)(=O)=O`, the inhibition is reported as 2.59% (inactive). In the case of `COc1ccc(-c2c(C)nn3c(N4CCC(C(=O)N5CCCCC5)CC4)cc(C)nc23)cc1OC`, the inhibition is reported as 8.56% (inactive). In the case of `O=C1CC2(CCCCC2)Oc2ccc(OCC(=O)N3CCOCC3)cc21`, the inhibition is reported as 4.52% (inactive). In the case of `CCC(=O)c1cc2c(cc1NC(=O)c1cccs1)OCCO2`, the inhibition is reported as 1.74% (inactive). In the case of `COc1ccccc1Cn1c(=S)[nH]c2cc(C(=O)N3CCN(C)CC3)ccc2c1=O`, the inhibition is reported as 5.3% (inactive). In the case of `CCCc1nc(N)nc2c1C(=O)CC(C)(C)C2`, the inhibition is reported as -0.555% (inactive). In the case of `COC(=O)[C@@H](NC(=O)NCc1cccc(OC)c1)C(C)C`, the inhibition is reported as -1.25% (inactive). For `COc1ccc(-c2nnc(SC(C)C#N)o2)cc1` (configuration not stated), the inhibition was -13.7% (inactive). With `CCSc1nc2c(c(=O)[nH]1)C(c1cccnc1)C(C(=O)OC(C)C)=C(C)N2` (configuration not stated) the inhibition was 7.07% (inactive). With `CCc1c(C)n([O-])c2c([n+]1=O)CCCCC2` the inhibition was 5.37% (inactive). With `CCOC(=O)c1cc2sccc2n1Cc1ccc(C#N)cc1` the inhibition was 0.72% (inactive). `O=C(O)c1ccc(F)c(S(=O)(=O)Nc2ccccc2)c1` was tested, and the inhibition was 7.12% (inactive). In the case of `Cc1ccc(S(=O)(=O)N(C)CC(=O)N2CCc3ccccc32)cc1`, the inhibition is reported as 4.38% (inactive). With `COc1ccccc1CNC(=O)CCCn1c(=O)c2ccccc2n(CC(=O)NC2CCCC2)c1=O` the inhibition was 0.555% (inactive). In the case of `N#CCCn1ncc2ccccc21`, the inhibition is reported as -0.96% (inactive).
